Experimental data taken from the supplement of paper PMC8728848.
The entries come from a sample that favours the strongest signals as a whole.

Legend:
Assay in all cases: glycan array binding signal (z-score within array); higher = stronger binding
Conditions in all cases: glycan notation: IUPAC condensed, linker removed
GalNAc(b1-3)Gal = molecular target: GalNAc(b1-3)Gal
In short: (§1)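 Glycan array data came from 3228 arrays in the Consortium for Functional Glycomics database, and only arrays with an available protein sequence were kept. Glycan names were put into IUPAC-condensed notation, and columns mapping to the same glycan were averaged. The binding signal is a within-array Z-score, averaged across arrays of one protein sequence run at different concentrations or buffers and across linkers. A negative Z-score can be read as non-binding.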

GalNAc(b1-3)GalNAc = molecular target: GalNAc(b1-3)GalNAc
In short: as §1

GalNAc(b1-4)GlcNAc = molecular target: GalNAc(b1-4)GlcNAc
In short: as §1

[1] = molecular target: GlcNAc(a1-4)Gal(b1-4)GlcNAc(b1-3)Gal(b1-4)Glc
In short: as §1

[2] = molecular target: GlcNAc(a1-4)Gal(b1-4)GlcNAc(b1-3)Gal(b1-4)GlcNAc(b1-3)Gal(b1-4)GlcNAc
In short: as §1

[3] = molecular target: GlcNAc(b1-2)Man(a1-3)[GlcNAc(b1-2)Man(a1-6)]Man(b1-4)GlcNAc(b1-4)GlcNAc
In short: as §1

[4] = molecular target: GlcNAc(b1-2)[GlcNAc(b1-6)]Man(a1-6)[GlcNAc(b1-4)][GlcNAc(b1-2)Man(a1-3)]Man(b1-4)GlcNAc(b1-4)GlcNAc
In short: as §1

[5] = molecular target: GlcNAc(b1-3)Gal(b1-4)GlcNAc
In short: as §1

[6] = molecular target: GlcNAc(b1-3)Gal(b1-4)GlcNAc(b1-3)Gal(b1-4)GlcNAc(b1-3)Gal(b1-4)GlcNAc(b1-2)[GlcNAc(b1-3)Gal(b1-4)GlcNAc(b1-3)Gal(b1-4)GlcNAc(b1-3)Gal(b1-4)GlcNAc(b1-6)]Man(a1-6)[GlcNAc(b1-3)Gal(b1-4)GlcNAc(b1-3)Gal(b1-4)GlcNAc(b1-3)Gal(b1-4)GlcNAc(b1-2)Man(a1-3)]Man(b1-4)GlcNAc(b1-4)[Fuc(a1-6)]GlcNAc
In short: as §1

GlcNAc(b1-6)GalNAc = molecular target: GlcNAc(b1-6)GalNAc
In short: as §1

[7] = molecular target: Kdn(a2-3)Gal(b1-4)[Fuc(a1-3)]GlcNAc
In short: as §1

[8] = molecular target: Neu5Ac(a2-3)Gal(b1-3)GalNAc
In short: as §1

[9] = molecular target: Neu5Ac(a2-3)Gal(b1-3)GlcNAc(b1-2)Man(a1-3)[GlcNAc(b1-4)][Neu5Ac(a2-3)Gal(b1-3)GlcNAc(b1-2)Man(a1-6)]Man(b1-4)GlcNAc(b1-4)GlcNAc
In short: as §1

[10] = molecular target: Neu5Ac(a2-3)Gal(b1-3)GlcNAc(b1-3)Gal(b1-4)GlcNAc
In short: as §1

[11] = molecular target: Neu5Ac(a2-3)Gal(b1-3)[Fuc(a1-4)]GlcNAc(b1-3)Gal(b1-3)[Fuc(a1-4)]GlcNAc
In short: as §1

[12] = molecular target: Neu5Ac(a2-3)Gal(b1-4)GlcNAc(b1-2)Man
In short: as §1

[13] = molecular target: Neu5Ac(a2-3)Gal(b1-4)GlcNAc(b1-2)Man(a1-3)[Neu5Ac(a2-6)Gal(b1-4)GlcNAc(b1-2)Man(a1-6)]Man(b1-4)GlcNAc(b1-4)GlcNAc
In short: as §1

[14] = molecular target: Neu5Ac(a2-3)Gal(b1-4)GlcNAc(b1-3)Gal(b1-4)GlcNAc(b1-3)Gal(b1-4)GlcNAc
In short: as §1

[15] = molecular target: Neu5Ac(a2-3)Gal(b1-4)[Fuc(a1-3)]GlcNAc(b1-3)Gal(b1-4)GlcNAc
In short: as §1

[16] = molecular target: Neu5Ac(a2-3)Gal(b1-4)[Fuc(a1-3)]GlcNAc(b1-3)Gal(b1-4)[Fuc(a1-3)]GlcNAc(b1-3)Gal(b1-4)[Fuc(a1-3)]GlcNAc
In short: as §1

[17] = molecular target: Neu5Ac(a2-3)[GalNAc(b1-4)]Gal(b1-4)GlcNAc(b1-3)GalNAc
In short: as §1

[18] = molecular target: Neu5Ac(a2-6)Gal(b1-4)GlcNAc(b1-2)Man(a1-3)[Neu5Ac(a2-6)Gal(b1-4)GlcNAc(b1-2)Man(a1-6)]Man(b1-4)GlcNAc(b1-4)GlcNAc
In short: as §1

[19] = molecular target: Neu5Ac(a2-6)Gal(b1-4)GlcNAc(b1-2)Man(a1-6)[GlcNAc(b1-2)Man(a1-3)]Man(b1-4)GlcNAc(b1-4)GlcNAc
In short: as §1

[20] = molecular target: Neu5Ac(a2-6)Gal(b1-4)GlcNAc(b1-3)Gal(b1-4)GlcNAc(b1-3)Gal(b1-4)GlcNAc(b1-2)Man(a1-3)[Neu5Ac(a2-6)Gal(b1-4)GlcNAc(b1-3)Gal(b1-4)GlcNAc(b1-3)Gal(b1-4)GlcNAc(b1-2)Man(a1-6)]GalNAc
In short: as §1

[21] = molecular target: Neu5Ac(a2-6)Gal(b1-4)GlcNAc(b1-6)[Gal(b1-3)]GalNAc
In short: as §1

[22] = molecular target: Neu5Ac(a2-8)Neu5Ac(a2-3)Gal(b1-3)GalNAc(b1-4)[Neu5Ac(a2-8)Neu5Ac(a2-3)]Gal(b1-4)Glc
In short: as §1

[23] = molecular target: Neu5Ac(a2-8)Neu5Ac(a2-3)[Gal(b1-3)GalNAc(b1-4)]Gal(b1-4)Glc
In short: as §1

Neu5Ac(b2-6)GalNAc = molecular target: Neu5Ac(b2-6)GalNAc
In short: as §1

[24] = molecular target: Neu5Gc(a2-8)Neu5Gc(a2-6)Gal(b1-4)GlcNAc
In short: as §1

B1: FimD (Bordetella pertussis) (protein)
chain: MPARVISFCGAALAVWAGLAVQPAMAVDPPVDCGRALGLHFWSSASLISDQTPDGTLIGKPVVGRSLLSKSCKVPDDIKEDLSDNHDGEPVDIVLELGSNYKIRPQSYGHPGIVVDLPFGSTEETGIAIYIDFGSSPMQKVGERQWLYPQKGEVLFDVLTINGDNAEVRYQAIKVGPLKRPRKLVLSQFPNLFTYKWVFMRGTSQERVLAQGTIDTDVATSTIDLKTCRYTSQTVSLPIIQRSALTGVGTTLGMTDFQMPFWCYGWPKVSVYMSATKTQTGVDGVALPATGQAAGMASGVGVQLINGKTQQPVKLGLQGKIALPEAQQTESATFSLPMKAQYYQTSTSTSAGKLSVTYAVTLNYD
- glycan array binding signal (z-score) (GalNAc(b1-3)Gal): 0.008
- glycan array binding signal (z-score) (GalNAc(b1-3)GalNAc): -0.207
- glycan array binding signal (z-score) (GalNAc(b1-4)GlcNAc): 1.38
- glycan array binding signal (z-score) [1]: 1.99
- glycan array binding signal (z-score) [2]: -0.238
- glycan array binding signal (z-score) [3]: 0.004
- glycan array binding signal (z-score) [4]: -0.119
- glycan array binding signal (z-score) [5]: -0.296
- glycan array binding signal (z-score) [6]: 1.29
- glycan array binding signal (z-score) (GlcNAc(b1-6)GalNAc): -0.117
- glycan array binding signal (z-score) [7]: -0.279
- glycan array binding signal (z-score) [8]: 0.041
- glycan array binding signal (z-score) [9]: -0.459
- glycan array binding signal (z-score) [10]: -0.268
- glycan array binding signal (z-score) [11]: -0.191
- glycan array binding signal (z-score) [12]: 1.16
- glycan array binding signal (z-score) [13]: -0.107
- glycan array binding signal (z-score) [14]: 0.504
- glycan array binding signal (z-score) [15]: 0.96
- glycan array binding signal (z-score) [16]: -0.135
- glycan array binding signal (z-score) [17]: 0.943
- glycan array binding signal (z-score) [18]: 0.115
- glycan array binding signal (z-score) [19]: -0.065
- glycan array binding signal (z-score) [20]: 1.34
- glycan array binding signal (z-score) [21]: -0.022
- glycan array binding signal (z-score) [22]: 1.36
- glycan array binding signal (z-score) [23]: -0.095
- glycan array binding signal (z-score) (Neu5Ac(b2-6)GalNAc): -0.348
- glycan array binding signal (z-score) [24]: -0.611
